B1: design_604_3e0b3014-b333-46f1-8adc-d7f0bf8048fa_2199_dldesign_0_cycle1_af2pred (protein)
chain: DAAVKAEASKVAAEAYEVIAEIEKLDPEKGKELRKKLKEARKKAKEDPKAGLAALKEVLEESKKELEKLKKEEKEKE
B2: design_605_6ebdab39-eaab-4492-afcb-164e20c3b25e_128_dldesign_0_cycle1_af2pred (protein)
chain: MEEKKAEEKKLKEKKEEAKEYLRRAKRAMGRAMVKGDEEAFELAEEAVYLAHLAIKDPKYIEEAKKKTEEAEKRVEA
B3: design_604_3e0b3014-b333-46f1-8adc-d7f0bf8048fa_2309_dldesign_0_cycle1_af2pred (protein)
chain: SHELLQQAIEELTAAEAEARRAAKIAEKKDKELAKKAKELAKKARELRKELIEKAKAGEATDEYIEEVLKKAKELEKEAKKILKEL
B4: design_604_3e0b3014-b333-46f1-8adc-d7f0bf8048fa_2138_dldesign_0_cycle1_af2pred (protein)
chain: GEELIKRAEEVIERAEKVRKEDPSLAKEANEAISTAEQAKQAAENAVKAAADPEKAKEFKEAAEKYLEKAEKRVEELEKKVKE
B5: design_604_3e0b3014-b333-46f1-8adc-d7f0bf8048fa_1344_dldesign_0_cycle1_af2pred (protein)
chain: KEKQKELLLESAVEEAEKAAKLLKDPELGKRLLTAVKAAKEDVSKAPEAAAVAREVGAKEPEASLEASAAAASLLSAYRIAKS
B6: design_604_3e0b3014-b333-46f1-8adc-d7f0bf8048fa_1397_dldesign_0_cycle1_af2pred (protein)
chain: SENELTEEAVSLAARVSKRANELGKKTGSEELLKLSEEAKELRDKIVDDPSTAEEALKKVKELEKRIEELTAA
B7: design_604_3e0b3014-b333-46f1-8adc-d7f0bf8048fa_1712_dldesign_0_cycle1_af2pred (protein)
chain: SEEGQKVLEKIEELRKEAEKFAKENKENGPKFARELAKKMRELAEKAKKEYGWNQEILNKASKVVHEARQLANEAEVEAKK
B8: design_604_3e0b3014-b333-46f1-8adc-d7f0bf8048fa_1221_dldesign_0_cycle1_af2pred (protein)
chain: AEMEERKAKGLEQAERLAERAKEAGKLNPEKAAELLGKAEAMLAKVRAMDNEAQWAEAAKEAAKLRELIAEAETEARRKKEEE
B9: design_604_3e0b3014-b333-46f1-8adc-d7f0bf8048fa_1949_dldesign_0_cycle1_af2pred (protein)
chain: AEKYKKKMAEAAHLYADLAMEGKPEEGEKEADAIIEKALKEGKAAGDGEAAEAAAKEARATMEYLKKTMEEADKRNK
B10: design_604_3e0b3014-b333-46f1-8adc-d7f0bf8048fa_1927_dldesign_0_cycle1_af2pred (protein)
chain: LVEEAKKIAEEKAEEMKKAMEKAEKEGKEAMKKAKEKFKKLRAELKKLYEEYKKKDPEAAKKLAEGAHKMYEYMNEAEHKL
B11: design_604_3e0b3014-b333-46f1-8adc-d7f0bf8048fa_1332_dldesign_0_cycle1_af2pred (protein)
chain: EEVKEYLAKLSAEAYELLAEAEVLYKKTGSEKAKEAKELAKEALKELKEAGKLLEEDPEKAKEKAKIGEEKLKKAKEILEEIYKE
B12: design_604_3e0b3014-b333-46f1-8adc-d7f0bf8048fa_1429_dldesign_0_cycle1_af2pred (protein)
chain: DKQVISNKAKAQAERAKQAAKNILKTGDASLAPKVKEIAKKAEKAAKEAEKAGDKESAKEAKKAAKEAKKAAKKVEE
B13: design_605_6ebdab39-eaab-4492-afcb-164e20c3b25e_50_dldesign_0_cycle1_af2pred (protein)
chain: DEKIEELREAILESAKSGGETVEEVAKLAKELGLTSAEVMLAALEAAEELPEKRELAREIGRRIAAAVLA
B14: design_604_3e0b3014-b333-46f1-8adc-d7f0bf8048fa_1479_dldesign_0_cycle1_af2pred (protein)
chain: MEEEVKKAKEKIEKLEKAALKTIDILEESAKLGDDISGIKTAAKAAEKEFGKLAKEYPGAAAYAKEAEKKVVDYANKAIKAAKAAK
B15: design_604_3e0b3014-b333-46f1-8adc-d7f0bf8048fa_1395_dldesign_0_cycle1_af2pred (protein)
chain: AEKEELIAKAKEIAAKSAEVAKEAKKLGKDAAEAETTAKEAQKTAEEAIKKAEAGEIDVETLKKLVSKAAGLYYEAKSYLEVVKKKKE
B16: design_604_3e0b3014-b333-46f1-8adc-d7f0bf8048fa_2312_dldesign_0_cycle1_af2pred (protein)
chain: MEEVEKLKKEAEKAAKEAEKAVERIKDPKTAKEALKEASKELAKLYELAAELEHLPEGKEAGKEVREKAKKLREEAKKAWAAQLAA
B17: design_604_3e0b3014-b333-46f1-8adc-d7f0bf8048fa_2182_dldesign_0_cycle1_af2pred (protein)
chain: EEEEKKQKAVEKAKEAAKRLKEVYEKAPEELKPIVKDALDKVEAYAELAELNDAEIAEKAAKRAEKIAEEAIKKVE
B18: design_605_6ebdab39-eaab-4492-afcb-164e20c3b25e_16_dldesign_0_cycle1_af2pred (protein)
chain: AAAAHAKAVAEAKEEMKETIKEEAKKAKEKNEEAGKESLEFGKELLEFFEKSMEKVKDPKEAKKGGERGKKIIKKNAEAITKAIT
B19: design_604_3e0b3014-b333-46f1-8adc-d7f0bf8048fa_2314_dldesign_0_cycle1_af2pred (protein)
chain: EKEKRKEAIEKAEKVSTRIAKDIDTPEAKKIEELTKEAAEKALENVDNPEEVVKIMKEAAEEAAKDPEMEAVALVWKNAADFIK
B20: design_604_3e0b3014-b333-46f1-8adc-d7f0bf8048fa_1387_dldesign_0_cycle1_af2pred (protein)
chain: ELDALVRAAIGEAVVFVLGPAAAPAAERIAAATPEEAKALLEEIAATQTPYQAAELLHTARAFAAYAETKYS
B21: design_604_3e0b3014-b333-46f1-8adc-d7f0bf8048fa_1571_dldesign_0_cycle1_af2pred (protein)
chain: DPKQLLSDARDQITELFFEAGKEAVPYNRKVVAALKAGDLDAALAAVEEFQKEYPEVGAKAKAVMDKAIAAAKAA
B22: design_604_3e0b3014-b333-46f1-8adc-d7f0bf8048fa_1261_dldesign_0_cycle1_af2pred (protein)
chain: EAEKAAKKAEEVGKKAVKEVKKAVEEGLPKEELSKVVHEEIQKITEASTEAARIAEEKAGKEAGEKVLKAGEEARKKLIAIAKE
B23: design_604_3e0b3014-b333-46f1-8adc-d7f0bf8048fa_2008_dldesign_0_cycle1_af2pred (protein)
chain: SSLEEAKKAKELAEELKKKVKELAKEAKADPSKAAEAAKVAKAIGEEAKELGKKYPEAAKYADAVAEYALHAAEQLEKLA
B24: design_604_3e0b3014-b333-46f1-8adc-d7f0bf8048fa_1604_dldesign_0_cycle1_af2pred (protein)
chain: MKDAEKLDEINKLSAEAGKLLKEAAKKDPSRKAELEAAAKEAAKKFDEAYDLFEKDPDAGLALAKEAYKEVKKLVEA
B25: design_604_3e0b3014-b333-46f1-8adc-d7f0bf8048fa_1498_dldesign_0_cycle1_af2pred (protein)
chain: SEKEKEEEERKKLAEEERAAAKAALAAAKAAAQKGDVAAAIAAAQEARIHASAYAQYLKTEEAKKERDAIVAAAKAAVAAAKAA
B26: design_604_3e0b3014-b333-46f1-8adc-d7f0bf8048fa_1534_dldesign_0_cycle1_af2pred (protein)
chain: KTEAIQKFADTLSEIIKLAAEAGKKSGKTAEYQALIEGALSGDFETAVKNAKEAAKLAKKDDPELGKKIEEAAKKLAEYAKKVLES
B27: design_604_3e0b3014-b333-46f1-8adc-d7f0bf8048fa_2376_dldesign_0_cycle1_af2pred (protein)
chain: EEFEKAKKELKEAAEEAKKIDPEVGKEAKKIAEKATKVADSIIEKVGERAKPIATDILKNAKEKIKKLTEKRKKEKEA
B28: design_604_3e0b3014-b333-46f1-8adc-d7f0bf8048fa_1621_dldesign_0_cycle1_af2pred (protein)
chain: MEAEKRNEEYAKEVEELYKKVLDGDIEEDKEALKKAEKLLEEAEADPEMKEEVLKGLRAAVRMAKASIEAEEKR
B29: design_604_3e0b3014-b333-46f1-8adc-d7f0bf8048fa_2086_dldesign_0_cycle1_af2pred (protein)
chain: SAAAEKNVALASGTFKRLLEFPEEEQVATIADSIRANPAAADYFAAAAKADKENGPKLKKVLDIAAAKVAAA
B30: design_604_3e0b3014-b333-46f1-8adc-d7f0bf8048fa_2472_dldesign_0_cycle1_af2pred (protein)
chain: EEEKKLTDEAIKEAKKLFAKAGAEEDAKEVAEKARKEGVSAGLSKALSLAEYYKAEGNEKKAEAAEKAAEALADALIKIRKAKRE
B31: design_604_3e0b3014-b333-46f1-8adc-d7f0bf8048fa_1973_dldesign_0_cycle1_af2pred (protein)
chain: MAEKEAKAKKLMAEGYSKVYEAAALARVDPEEGKKEWEEVVEKYTKELEKLDPEKGKELKEKAEKLLEKAL
B32: design_604_3e0b3014-b333-46f1-8adc-d7f0bf8048fa_1627_dldesign_0_cycle1_af2pred (protein)
chain: ENLEKAKAADEKAKKFEDKAKEYEAKGKAEGKKYLYKAAAYYYAAAHAYNVAAKYYEKEGKAEEAAAAKAKAKEAEAKGNELAAK
B33: design_604_3e0b3014-b333-46f1-8adc-d7f0bf8048fa_1994_dldesign_0_cycle1_af2pred (protein)
chain: DNKKTVEALSKVNRLGKEAGEAPKEETMKLVEEGVKYAKEEAKKLKDPDYKKYLIDRGKELEENAKKYLA
B34: design_605_6ebdab39-eaab-4492-afcb-164e20c3b25e_2_dldesign_0_cycle1_af2pred (protein)
chain: SAVKEEAKKIIDEALDAGFEDPEKGRALAEEAYKLLASVPELAALGEEALKKVNAIIDRFEEATKKAEESRK
B35: design_604_3e0b3014-b333-46f1-8adc-d7f0bf8048fa_1827_dldesign_0_cycle1_af2pred (protein)
chain: MTHEEINAASYALRALTRAARDVPEAAAEFEAQIDFLMSGSIEEGVEKVIALAEKYRDRLSPEALALFEKAKEYLEKAK
B36: design_604_3e0b3014-b333-46f1-8adc-d7f0bf8048fa_1248_dldesign_0_cycle1_af2pred (protein)
chain: NAYEEAKKAVDEMEKAMKALAKADPSLADEMKDKIATARKRLEAAKTDEEYKKVAEEAKKAKAAAQSILDALKKN
B37: design_604_3e0b3014-b333-46f1-8adc-d7f0bf8048fa_1413_dldesign_0_cycle1_af2pred (protein)
chain: EEEKEKRAEEKRKEIEELAKLAAENKEKGEKAVEKAKELVEKADEEEAPALAKALSRLVAAAYAVDEEVADKAFEAYALAWKKAQ
B38: design_604_3e0b3014-b333-46f1-8adc-d7f0bf8048fa_2206_dldesign_0_cycle1_af2pred (protein)
chain: NELEKLKEEIKKEGEKKLKEVEEKYKEAKKLLKEDKEKGLKLLAETAGKAYEYAAEFEVLSKKVPEAAEYAKKLRAKAKEIRKLAEEA

biological target: VTCN1, Q7Z7D3
Sequence (Q7Z7D3 whole entry): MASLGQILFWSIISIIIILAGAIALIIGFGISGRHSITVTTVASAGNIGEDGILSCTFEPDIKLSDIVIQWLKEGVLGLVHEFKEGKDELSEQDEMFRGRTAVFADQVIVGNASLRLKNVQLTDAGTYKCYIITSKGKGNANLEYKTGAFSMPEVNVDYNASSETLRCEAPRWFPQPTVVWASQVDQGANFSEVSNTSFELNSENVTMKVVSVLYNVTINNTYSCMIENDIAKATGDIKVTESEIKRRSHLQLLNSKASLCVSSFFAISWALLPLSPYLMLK

Binding in a display sort, inactive:
B1 not found, B2 not found, B3 not found, B4 not found, B5 not found, B6 not found, B7 not found, B8 not found, B9 not found, B10 not found, B11 not found, B12 not found, B13 not found, B14 not found, B15 not found, B16 not found, B17 not found, B18 not found, B19 not found, B20 not found, B21 not found, B22 not found, B23 not found, B24 not found, B25 not found, B26 not found, B27 not found, B28 not found, B29 not found, B30 not found, B31 not found, B32 not found, B33 not found, B34 not found, B35 not found, B36 not found, B37 not found, B38 not found

Reference: article PMC13494018
